Data on 13 compounds can be found in PubChem BioAssay (NCATS).

Inconclusive results are not listed. Where a call stands in place of a potency, no number is given. Activity calls are given as the source filed them. Calls come from the whole dose curve; as a rule, active = well fitted cell-killing curve with a large enough effect; inconclusive = small, poorly fitted or top-dose-only effect, or effect the other way; inactive = flat fitted curve, though single readings scatter. Peptide text beside a SMILES is read from it.
Potency is the fitted concentration of half-maximal effect.

A short description of the test: Cell Viability - HUV-EC-C (AID 542). Note: nearly all actives have a fitted effect of over 35% in size. The following applies: HUV-EC-C endothelial cell viability, qHTS; series mostly up to 92.2 µM. From the text: NIH Chemical Genomics Center [NCGC]
NIH Molecular Libraries Screening Centers Network [MLSCN]
National Institutes of Environmental Health Sciences [NIEHS]
National Toxicology Program [NTP]
We have developed a 1536-well cell-based assay for quantitative high throughput screening (qHTS) against a number of cell lines to determine in vitro cytotoxicity of small molecules. This particular assay uses the HUV-EC-C cell line which is derived from normal human vascular endothelial cells.
NCGC Assay Protocol Summary:
The CellTiter-Glo luminescent cell viability assay (Promega) is a homogeneous method to measure the number of viable cells in culture. The end point readout of this assay is based on quantitation of intracellular ATP, an indicator of metabolic activity, using the luciferase reaction. Luciferase catalyzes the oxidation of beetle Luciferin to oxyluciferin and light in the presence of ATP. The luminescent signal is proportional to amount of ATP present.
Using the CellTiter-Glo luminescent cell viability assay, the amount of cellular ATP was measured in the HUV-EC-C cell line with complete culture medium following compound treatment for 40 hours. The assay was performed in opaque white Kalypsys 1536-well plates. In the screen, tamoxifen and doxorubicin were used as positive controls. Library compounds were measured for their ability to cause acute toxicity in the cell line, as reflected by a decrease in intracellular ATP levels, in a concentration-dependent manner. […] AC50 values were determined from concentration-response data modeled with the standard Hill equation.
qHTS protocol for CellTiter Glo HUV-EC-C cellular assay
[Step] [Parameter] [Value] [Description]
1. Reagent; 5 uL; 1000 HUV-EC-C cells/well
2. Time; 5 hr; 37 °C incubation
4. Controls; 23 nL; Tamoxifen 0.34 uM to 100 uM & Doxorubicin 0.02 nM to 100 uM
5. Time; 40 hr; 37 °C incubation
6. Reagent; 5 uL; CellTiter Glo reagent
7. Time; 20 min; Room Temperature
8. Detection; Luminescence; Viewlux plate reader
Keywords: cell viability, cytotoxicity, HUV-EC-C cell line, luminescence, NTPHTS, NTPHTS_NCGC, NIEHS, EPA, DSSTox, MLSMR, MLSCN, NIH Roadmap, qHTS, NCGC
As for `CCc1nc(N)nc(N)c1-c1ccc(Cl)cc1`, the Potency result is “inactive”.

As to `CCCCC(CC)COC(=O)C(C#N)=C(c1ccccc1)c1ccccc1` (stereo not drawn), the Potency entry was “inactive”.

Regarding `CN(C)c1ccc2nc3ccc(=[N+](C)C)cc-3sc2c1`, the Potency is 2.51 µM (active).

For `NS(=O)(=O)c1cc(C(=O)O)c(NCc2ccco2)cc1Cl`, the Potency result is “inactive”.

Take `COc1c2occc2cc2ccc(=O)oc12`: the Potency entry was “inactive”.

Consider `Cc1ccc(C)c(OCCCC(C)(C)C(=O)O)c1`, for which the Potency result is “inactive”.

Regarding `Cc1cc(O)c2c(c1)C(=O)c1cc(O)cc(O)c1C2=O`, the Potency was 31.6 µM (active).

`CS(=O)(=O)OCCCCOS(C)(=O)=O`: the Potency entry was “inactive”.

For the compound `Nc1ccc(S(N)(=O)=O)cc1`, the Potency result was “inactive”.

In the case of `CC(=O)Nc1ccc(O)cc1`, the Potency entry is “inactive”.

As to `c1ccc2[nH]c(-c3cscn3)nc2c1`, the Potency entry was “inactive”.

In the case of `COC(=O)[C@H](Cc1ccccc1)NC(=O)[C@@H](N)CC(=O)O` (H-Asp-Phe-OMe), the Potency result was “inactive”.

Consider `CCCc1cc(=O)[nH]c(=S)[nH]1`, for which the Potency entry is “inactive”.
